Records with an inconclusive call do not appear. Activity calls are given as the source filed them. The call rests on the fitted dose curve; in most records, active means well fitted curve in the direction sought with a large enough effect; inconclusive means small, poorly fitted or top-dose-only effect, or another doubt; inactive means no such curve, though single readings can be large; an effect the other way counts as inactive or inconclusive. Peptide text beside a SMILES is read from it.
How the values were obtained:
[1] = Quantitative High-Throughput drug screen in 47 multiple myeloma cell lines against the NCATS MIPE library collection: KMS27_JCRB cell viability assay (AID 1918970); further: nearly all actives have a fitted effect of over 30% in size
Procedure, shortened: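 Luminescent ATP read-out (CellTiter-Glo, 5 min at room temperature) after 48 h compound exposure of 500 KMS27_JCRB cells per well; DMSO wells define full viability and media-only wells zero.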

[2] = Quantitative High-Throughput drug screen in 47 multiple myeloma cell lines against the NCATS MIPE library collection: KMS12BM_JCRB cell viability assay (AID 1918971); further: nearly all actives have a fitted effect of over 35% in size
Procedure, shortened: (§1)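 Myeloma cell lines, 500 cells per well, exposed to MIPE 4.0 library compounds for 48 h at 37C, 5% CO2. Viability from ATP by CellTiter-Glo luminescence; normalised to DMSO (100%) and media-only (0%) wells.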

[3] = Quantitative High-Throughput drug screen in 47 multiple myeloma cell lines against the NCATS MIPE library collection: KMS12PE_JCRB cell viability assay (AID 1918972); further: nearly all actives have a fitted effect of over 30% in size
Procedure, shortened: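 Steps: seed 500 cells per well; pin-transfer MIPE 4.0 library; incubate 48 h at 37C, 5% CO2, humidified; add CellTiter-Glo, 5 min room temperature; read luminescence.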

[4] = Quantitative High-Throughput drug screen in 47 multiple myeloma cell lines against the NCATS MIPE library collection: NCIH929_DSMZ cell viability assay (AID 1918978); further: nearly all actives have a fitted effect of over 35% in size
Procedure, shortened: (§2)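 Inhibition of viability over 48 h was scored by ATP content (CellTiter-Glo) in 500-cell wells. Zero and full viability were defined by media-only and DMSO-only wells.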

[5] = Quantitative High-Throughput drug screen in 47 multiple myeloma cell lines against the NCATS MIPE library collection: OCIMY1_PLB cell viability assay (AID 1918979); further: nearly all actives have a fitted effect of over 35% in size
Procedure, shortened: as §2

[6] = Quantitative High-Throughput drug screen in 47 multiple myeloma cell lines against the NCATS MIPE library collection: MM1R_ATCC cell viability assay (AID 1918981); further: nearly all actives have a fitted effect of over 35% in size
Procedure, shortened: as §2

[7] = Quantitative High-Throughput drug screen in 47 multiple myeloma cell lines against the NCATS MIPE library collection: LP1_DSMZ cell viability assay (AID 1918982); further: nearly all actives have a fitted effect of over 35% in size
Procedure, shortened: as §2

[8] = Quantitative High-Throughput drug screen in 47 multiple myeloma cell lines against the NCATS MIPE library collection: KMS28PE_JCRB cell viability assay (AID 1918983); further: nearly all actives have a fitted effect of over 35% in size
Procedure, shortened: as §2

[9] = Quantitative High-Throughput drug screen in 47 multiple myeloma cell lines against the NCATS MIPE library collection: KMS34_JCRB cell viability assay (AID 1918985); further: nearly all actives have a fitted effect of over 40% in size
Procedure, shortened: as §2

[10] = Quantitative High-Throughput drug screen in 47 multiple myeloma cell lines against the NCATS MIPE library collection: OCIMY7_PLB cell viability assay (AID 1918987); further: nearly all actives have a fitted effect of over 65% in size
Procedure, shortened: as §2

[11] = Quantitative High-Throughput drug screen in 47 multiple myeloma cell lines against the NCATS MIPE library collection: OCIMY5_PLB cell viability assay (AID 1918988); further: nearly all actives have a fitted effect of over 65% in size
Procedure, shortened: as §2

[12] = Quantitative High-Throughput drug screen in 47 multiple myeloma cell lines against the NCATS MIPE library collection: OPM1_PLB cell viability assay (AID 1918989); further: nearly all actives have a fitted effect of over 40% in size
Procedure, shortened: as §2

[13] = Quantitative High-Throughput drug screen in 47 multiple myeloma cell lines against the NCATS MIPE library collection: KMS21BM_JCRB cell viability assay (AID 1918974); details: ATP luminescence, 48 h; viability: at 45.8 µM (top of the series) unless noted
Procedure, shortened: (§3)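 Relative luminescence from CellTiter-Glo served as the viability signal, referenced to DMSO-treated (100%) and cell-free medium (0%) controls. Treatment lasted 48 hours at 37C with 500 cells per well.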

[14] = Quantitative High-Throughput drug screen in 47 multiple myeloma cell lines against the NCATS MIPE library collection: L363_DSMZ cell viability assay (AID 1918984); further: nearly all actives have a fitted effect of over 40% in size
Procedure, shortened: as §2

[15] = Quantitative High-Throughput drug screen in 47 multiple myeloma cell lines against the NCATS MIPE library collection: SKMM1_PLB cell viability assay (AID 1919863); details: SKMM1 myeloma viability, CellTiter-Glo ATP, 48 h; viability: active compounds read low; further: nearly all actives have a fitted effect of over 35% in size
Procedure, shortened: as §2

[16] = Quantitative High-Throughput drug screen in 47 multiple myeloma cell lines against the NCATS MIPE library collection: KMS26_JCRB cell viability assay (AID 1918975); further: nearly all actives have a fitted effect of over 45% in size
Procedure, shortened: as §1

[17] = Quantitative High-Throughput drug screen in 47 multiple myeloma cell lines against the NCATS MIPE library collection: MMM1_PLB cell viability assay (AID 1918976); further: nearly all actives have a fitted effect of over 35% in size
Procedure, shortened: as §2

[18] = Quantitative High-Throughput drug screen in 47 multiple myeloma cell lines against the NCATS MIPE library collection: MOLP8_DSMZ cell viability assay (AID 1918977); further: nearly all actives have a fitted effect of over 45% in size
Procedure, shortened: as §2

[19] = Quantitative High-Throughput drug screen in 47 multiple myeloma cell lines against the NCATS MIPE library collection: MM1S_ATCC cell viability assay (AID 1918980); further: nearly all actives have a fitted effect of over 45% in size
Procedure, shortened: as §2

[20] = Quantitative High-Throughput drug screen in 47 multiple myeloma cell lines against the NCATS MIPE library collection: KMS20_JCRB cell viability assay (AID 1918973); further: nearly all actives have a fitted effect of over 45% in size
Procedure, shortened: as §3
Potency means the concentration at half of the fitted maximal effect.

COC(=O)[C@H](Cc1ccccc1)NC(=O)[C@@H](N)CC(=O)O (H-Asp-Phe-OMe)
inactive: Potency [1] | Potency [2] | Potency [3] | Potency [4] | Potency [5] | Potency [6] | Potency [7] | Potency [8] | Potency [9] | Potency [10] | Potency [11] | Potency [12]

Clc1ccc(C(Cn2ccnc2)OCc2c(Cl)cccc2Cl)c(Cl)c1 (configuration not stated)
active: Potency [1] 23.5 µM | Potency [2] 23.5 µM | Potency [3] 14.8 µM | Potency [13] 20.9 µM | Potency [14] 18.7 µM | Potency [10] 29.6 µM | Potency [15] 26.4 µM

CN(C)c1ccc2nc3ccc(=[N+](C)C)cc-3sc2c1
active: Potency [1] 1.32 µM | Potency [2] 4.69 µM | Potency [3] 5.9 µM | Potency [13] 1.48 µM | Potency [16] 1.32 µM | Potency [17] 5.26 µM | Potency [18] 3.32 µM | Potency [4] 6.62 µM | Potency [5] 1.48 µM | Potency [19] 2.64 µM | Potency [6] 1.05 µM | Potency [7] 4.69 µM | Potency [8] 5.9 µM | Potency [14] 3.72 µM | Potency [9] 0.59 µM | Potency [10] 2.35 µM | Potency [11] 0.526 µM | Potency [12] 3.72 µM | Potency [15] 1.66 µM

Cc1cc(=O)oc2cc(O)ccc12
inactive: Potency [1] | Potency [2] | Potency [3] | Potency [20] | Potency [16] | Potency [18] | Potency [4] | Potency [5] | Potency [7] | Potency [8] | Potency [14] | Potency [11] | Potency [12] | viability [15] 114%
active: Potency [17] 0.296 µM | Potency [6] 6.62 µM

Clc1ccc(C(Cn2ccnc2)OCc2ccc(Sc3ccccc3)cc2)c(Cl)c1 (configuration not stated)
active: Potency [1] 18.7 µM | Potency [2] 26.4 µM | Potency [3] 18.7 µM | Potency [13] 26.4 µM | Potency [17] 23.5 µM | Potency [6] 26.4 µM | Potency [7] 23.5 µM | Potency [14] 20.9 µM | Potency [10] 26.4 µM | Potency [11] 26.4 µM

Cc1cccc(C#Cc2ccccc2)n1
inactive: Potency [1] | Potency [3] | Potency [5] | Potency [8] | viability [15] 120%
active: Potency [2] 18.7 µM | Potency [4] 20.9 µM | Potency [12] 8.33 µM

O=C(c1ccccc1)c1ccc2n1CCC2C(=O)O (configuration not stated)
inactive: Potency [1] | Potency [2] | Potency [3] | Potency [13] | Potency [18] | Potency [5] | Potency [7] | Potency [8] | Potency [14] | Potency [9] | viability [15] 105%
active: Potency [20] 8.33 µM | Potency [16] 1.48 µM | Potency [17] 0.743 µM | Potency [4] 5.26 µM | Potency [19] 1.05 µM | Potency [6] 2.09 µM | Potency [10] 7.43 µM | Potency [11] 0.743 µM | Potency [12] 20.9 µM

Source: PubChem BioAssay (NCATS)
